# PubChem BioAssay
# The source made the active and inactive calls. Unless noted, the rule behind the calls is not given here.
# How the values were obtained:
# [1] = compound effects on lung adenocarcinoma cell viability – A549, calcein-AM fluorescence, 48 h, basal, profiling panel (AID 1162); conditions: higher = more signal; note: test concentration not given here
# [2] = compound effects on differentiated 3T3-L1 adipocyte viability – cell-based, 3T3-L1 adipocytes, calcein-AM fluorescence, 48 h, basal, profiling panel (AID 1163); conditions: 3T3-L1 adipocytes viability, higher = more signal; note: test concentration not given here
# [3] = compound effects on hepatocellular carcinoma cell viability – HepG2, calcein-AM fluorescence, 48 h, basal, profiling panel (AID 1164); conditions: higher = more signal; note: test concentration not given here
# [4] = compound effects on multiple myeloma cell viability – MM1S, calcein-AM fluorescence, 48 h, basal, profiling panel (AID 1165); conditions: higher = more signal; note: test concentration not given here
# [5] = calcein-AM signal in unstimulated myeloma cells – cell-based, calcein-AM fluorescence, 48 h, PK04 Diversity Set, profiling panel (AID 1166); conditions: RPMI8226 myeloma viability, higher = more signal;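 note: cells grown under basal conditions without added stimulus; test concentration not given here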
# [6] = JC-1 mitochondrial signal, unstimulated HepG2 cells – cell-based, JC-1 fluorescence, 24 h, 100 nL compound, profiling panel (AID 1167); conditions: HepG2 mitochondrial potential, higher = more signal; note: test concentration not given here
# [7] = JC-1 mitochondrial signal, unstimulated adipocytes – cell-based, JC-1 fluorescence, 3T3-L1 adipocytes, 24 h, 100 nL compound, profiling panel (AID 1168); conditions: JC-1 mitochondrial fluorescence, higher = more signal, called active from +8 up or from −8 down; note: test concentration not given here
# [8] = JC-1 mitochondrial signal, unstimulated myeloma cells – cell-based, JC-1 fluorescence, RPMI8226, 24 h, 100 nL compound, profiling panel (AID 1169); conditions: JC-1 mitochondrial potential fluorescence, higher = more signal; note: test concentration not given here
# [9] = JC-1 mitochondrial signal, unstimulated MM1S myeloma – cell-based, JC-1 fluorescence, 24 h, 100 nL compound, profiling panel (AID 1170); conditions: MM1S mitochondrial potential, higher = more signal; note: test concentration not given here
# [10] = resazurin metabolic signal in A549 cells – cell-based, resazurin fluorescence, 24 h, PK04 Diversity Set, profiling panel (AID 1171); conditions: A549 viability, higher = more signal, called active from +8 up or from −8 down; note: test concentration not given here
# [11] = resazurin metabolic signal in HepG2 cells – cell-based, resazurin fluorescence, 24 h, PK04 Diversity Set, profiling panel (AID 1172); conditions: HepG2 viability, higher = more signal; note: test concentration not given here
# [12] = budding yeast growth changes without added modifier – OD600, strain BY4716, 24 h, basal condition, primary screen (AID 1173); conditions: S. cerevisiae BY4716 growth, OD600, 24 h; higher = more signal, called active from +8 up or from −8 down
# [13] = viability profiling in MM1S myeloma cells – cell-based, resazurin fluorescence, basal, 24 h, PK04 Diversity Set, profiling panel (AID 1174); conditions: higher = more signal, called active from +8 up or from −8 down; note: test concentration not given here
# [14] = biological target: Dihydroorotate dehydrogenase (quinone), mitochondrial (Plasmodium falciparum (isolate 3D7)) (UniProt Q08210); experiment: inhibition of P. falciparum DHODH – biochemical, C-terminal His tag, absorbance 600 nm, primary screen (AID 1175); conditions: PfDHODH enzyme, DCIP absorbance 600 nm; higher = more signal, called active from +8 up or from −8 down;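 note: recombinant parasite enzyme with a five histidine tag at its C terminus; test concentration not given here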
# [15] = inhibition of PAO1 biofilm formation – strain PAO1, LB-PBS medium, absorbance 600 nm, primary screen (AID 1176); note: test concentration not given here; conditions: P. aeruginosa PAO1 growth/biofilm, A600, 12 h; higher = more signal
# [16] = growth modulation of vineyard yeast isolate – strain RM11-1a, OD600, basal, 24 h, primary screen (AID 1177);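 note: cultures grown under basal conditions with no added stressor; test concentration not given here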; conditions: S. cerevisiae RM11-1a growth, OD600, 24 h; higher = more signal, called active from +8 up or from −8 down
# [17] = growth of efflux-deficient E. coli DRC39 – strain DRC39, OD650, 24 h, E. coli filamentation inducers, primary screen (AID 1178);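 note: growth measured as culture turbidity by optical density at 650 nm; test concentration not given here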; conditions: E. coli DRC39 acrAB, higher = more signal, called active from +8 up or from −8 down
# [18] = growth of efflux-deficient E. coli DRC39 – strain DRC39, OD650, 48 h, E. coli filamentation inducers, primary screen (AID 1179);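 note: screen aims at cell division blockers that make cells filament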; conditions: E. coli DRC39 delta-acrAB growth, higher = more signal, called active from +8 up or from −8 down
# [19] = viability profiling in RPMI8226 myeloma cells – cell-based, resazurin fluorescence, basal, 24 h, PK04 Diversity Set, profiling panel (AID 1180); conditions: higher = more signal;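 note: RPMI8826 multiple myeloma cell line at 5000 cells per well; test concentration not given here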
# [20] = biological target: E3 ubiquitin-protein ligase XIAP (Homo sapiens) (UniProt P98170); experiment: small molecules binding XIAP protein – biophysical, small-molecule microarray, fluorescence 635 nm, primary screen (AID 1181); conditions: higher = more signal;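 note: score merges 667 nm emission and signal to noise over triplicate slides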
# E3 ubiquitin-protein ligase XIAP (Homo sapiens), sequence (P98170 whole entry, looked up): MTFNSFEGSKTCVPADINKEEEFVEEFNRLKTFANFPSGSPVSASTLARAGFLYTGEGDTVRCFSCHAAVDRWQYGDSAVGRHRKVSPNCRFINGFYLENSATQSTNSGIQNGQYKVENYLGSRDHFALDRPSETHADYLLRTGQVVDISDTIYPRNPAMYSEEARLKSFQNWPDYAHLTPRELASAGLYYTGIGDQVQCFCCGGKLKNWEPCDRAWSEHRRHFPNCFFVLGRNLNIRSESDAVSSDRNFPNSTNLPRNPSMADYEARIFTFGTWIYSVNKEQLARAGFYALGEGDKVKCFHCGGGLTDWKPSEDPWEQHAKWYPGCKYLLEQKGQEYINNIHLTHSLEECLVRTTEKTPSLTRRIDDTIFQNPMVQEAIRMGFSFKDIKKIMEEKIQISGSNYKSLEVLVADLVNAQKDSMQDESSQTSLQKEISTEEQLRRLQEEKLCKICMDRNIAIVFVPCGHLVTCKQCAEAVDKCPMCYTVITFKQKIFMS
# Dihydroorotate dehydrogenase (quinone), mitochondrial (Plasmodium falciparum (isolate 3D7)), sequence (Q08210 whole entry, looked up): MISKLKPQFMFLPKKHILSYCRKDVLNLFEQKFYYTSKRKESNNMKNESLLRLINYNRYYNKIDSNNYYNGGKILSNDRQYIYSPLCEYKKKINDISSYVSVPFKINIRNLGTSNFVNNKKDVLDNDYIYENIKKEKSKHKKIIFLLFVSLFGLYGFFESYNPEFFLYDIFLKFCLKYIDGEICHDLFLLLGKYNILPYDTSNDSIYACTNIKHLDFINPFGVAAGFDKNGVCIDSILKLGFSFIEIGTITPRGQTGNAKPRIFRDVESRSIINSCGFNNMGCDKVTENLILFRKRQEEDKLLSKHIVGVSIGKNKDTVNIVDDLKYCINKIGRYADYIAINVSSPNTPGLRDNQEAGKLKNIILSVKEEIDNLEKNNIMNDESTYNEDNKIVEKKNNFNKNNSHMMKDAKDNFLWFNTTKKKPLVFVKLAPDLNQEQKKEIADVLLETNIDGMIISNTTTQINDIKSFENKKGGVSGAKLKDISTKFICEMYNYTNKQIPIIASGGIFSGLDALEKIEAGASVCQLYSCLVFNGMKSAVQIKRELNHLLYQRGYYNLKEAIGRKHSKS
SMILES,z-score [1],z-score [2],z-score [3],z-score [4],z-score [5],z-score [6],z-score [7],z-score [8],z-score [9],z-score [10],z-score [11],z-score [12],z-score [13],composite z-score [14],z-score [15],z-score [16],z-score [17],z-score [18],z-score [19],composite z-score [20]
CC(CO)N1C(=O)[C@@H]2[C@H]3C(=O)OCC=C[C@H]3OC23C=CCN(CCN2CCOCC2)C(=O)[C@@H]13 (stereo not given in full),-0.313,0.344,-0.0457,0.646,-0.0704,-0.382,0.126 (inactive),0.0907,0.12,-0.147 (inactive),0.0843,0.0245 (inactive),-0.622 (inactive),-0.0564 (inactive),-0.649 (inactive),-0.169 (inactive),-0.55 (inactive),-0.733 (inactive),-0.266,-0.0046
COCCCNC(=O)[C@@]1(Sc2ccc(C)cc2)CC(=O)N(C2CCCCC2)[C@@H]1c1ccc(CO)cc1,-0.162,0.152,-0.574,-1.59,-1.45,-0.155,1.07 (inactive),0.855,0.2,0.377 (inactive),-0.0171,-0.0904 (inactive),0.0246 (inactive),-0.0365 (inactive),-0.438 (inactive),0.0315 (inactive),0.235 (inactive),-0.195 (inactive),-0.577,-0.191
O=C1O[C@@H](c2ccccc2)[C@@H](c2ccccc2)N2[C@@H](c3ccc(OCCO)cc3)[C@]3(C(=O)Nc4ccccc43)[C@@H](C(=O)O)[C@H]12,-0.644,0.624,-0.888,0.243,-0.146,-1.36,-0.174 (inactive),-0.0788,-1.13,0.225 (inactive),-0.273,-0.624 (inactive),0.432 (inactive),-1.09 (inactive),0.449 (inactive),-0.66 (inactive),0.468 (inactive),-0.513 (inactive),0.441,-0.0339
C=CCOC(=O)[C@H]1[C@@H]2C(=O)O[C@@H](c3ccccc3)[C@@H](c3ccccc3)N2[C@@H](c2ccc(OCCOC(=O)[C@@H]3C[C@@H]4C(=O)N[C@@H](CCCCN(C)C)C(=O)N4[C@@H]3c3ccc(O)cc3)cc2)[C@]12C(=O)Nc1ccccc12,-0.0988,0.887,0.52,-0.305,-0.0297,-2.38,0.0411 (inactive),-0.473,-0.92,0.23 (inactive),-2.65,-1.48 (inactive),0.0862 (inactive),-1.52 (inactive),1.07 (inactive),0.0694 (inactive),-1.05 (inactive),-0.628 (inactive),0.313,-0.0172
C#CCN([C@@H](Cc1ccc(O)cc1)C(=O)OC)[C@@H](/C=C/C1CC1)[C@H](O)Cc1ccccc1,-3.21,-0.0073,-3.12,-3.28,-4.06,-3.58,-0.0474 (inactive),-1.2,-1.58,-0.2 (inactive),-1.12,-2.71 (inactive),-0.758 (inactive),-0.228 (inactive),-0.672 (inactive),-0.136 (inactive),-0.933 (inactive),-0.737 (inactive),-0.61,0.798
COc1ccccc1CN1C(=O)c2ccccc2[C@](Cc2ccccc2I)(C(=O)NCC(F)(F)F)[C@@H]1c1ccc(CO)cc1,-0.698,0.95,-0.568,-2.39,-4.25,0.349,-1.39 (inactive),-0.68,-0.176,0.12 (inactive),-0.569,-1.28 (inactive),-0.142 (inactive),-0.673 (inactive),0.457 (inactive),0.648 (inactive),-0.496 (inactive),-0.613 (inactive),0.17,0.0264
CCCC[C@@H]1C[C@H]1[C@@H](NC(=O)c1cccs1)c1ccc(C(F)(F)F)cc1,-1.36,-0.249,-0.655,-0.771,-1.47,-1.04,-1.23 (inactive),0.404,-0.917,0.724 (inactive),-0.117,1.95 (inactive),-0.6 (inactive),0.322 (inactive),0.771 (inactive),1.83 (inactive),-0.82 (inactive),-0.734 (inactive),-0.601,0.0408
CN1C(=O)C2C=CC(C(O)c3ccccn3)N(N(c3ccccc3)c3ccccc3)C2C1=O (stereo not given),-0.711,-1.63,-0.108,0.0262,-0.771,-1.53,-0.695 (inactive),0.305,-0.468,-0.859 (inactive),-1.15,0.527 (inactive),-0.555 (inactive),0.464 (inactive),1.01 (inactive),0.429 (inactive),-0.155 (inactive),-0.38 (inactive),-0.368,0.304
C=CCC(OC(C)=O)[C@@H]1[C@@H](N(Cc2cc3ccccc3o2)C(=O)c2ccc(C)cc2)c2cc(OCCCO)ccc2N1C(=O)Cc1ccc(OC)cc1 (stereo not given in full),1.09,0.426,0.979,-0.143,0.166,2.52,0.235 (inactive),0.83,0.449,0.951 (inactive),0.564,-0.859 (inactive),0.655 (inactive),0.889 (inactive),0.0885 (inactive),0.634 (inactive),-0.506 (inactive),-0.0196 (inactive),0.618,-0.102
COCCOC(=O)N1C(=O)[C@@]2(c3cc(C#CC4(O)CCCCCC4)ccc31)[C@H](c1ccc(O)cc1)N1[C@H](c3ccccc3)[C@H](c3ccccc3)OC(=O)[C@H]1[C@@H]2C(=O)NC[C@H](O)c1ccccc1,0.121,0.266,-0.31,-1.49,-3.49,-2.3,-1.27 (inactive),-1.15,-0.715,0.0025 (inactive),0.267,0.31 (inactive),-1.45 (inactive),0.658 (inactive),1.29 (inactive),0.657 (inactive),0.157 (inactive),-0.105 (inactive),-1.62,0.367
O=C(NCC(F)(F)F)[C@@H]1c2ccccc2C(=O)N(Cc2cc(F)cc(C(F)(F)F)c2)[C@H]1c1ccc(CO)cc1,0.792,0.929,-0.158,0.227,-0.202,1.23,0.00233 (inactive),-0.656,-0.389,0.44 (inactive),-0.16,-0.359 (inactive),0.0875 (inactive),0.94 (inactive),0.221 (inactive),0.933 (inactive),0.647 (inactive),-0.0858 (inactive),0.867,-0.126
COc1ccc(-c2cc3c(c(CCc4ccccc4)n2)[Si](C(C)C)(C(C)C)OC3)cn1,0.342,-0.171,-0.999,-1.68,-2.05,-0.911,-0.315 (inactive),-0.738,-0.24,2.35 (inactive),1.09,0.0476 (inactive),0.42 (inactive),-0.319 (inactive),-1.29 (inactive),0.817 (inactive),0.152 (inactive),0.469 (inactive),1.18,0.136
COCCOC(=O)N1C(=O)[C@@]2(c3cc(C#CC4=CCCCC4)ccc31)[C@H](c1ccc(OCCO)cc1)N1[C@H](c3ccccc3)[C@H](c3ccccc3)OC(=O)[C@H]1[C@@H]2C(=O)NC[C@H](O)c1ccccc1,0.148,0.72,0.688,-1.54,-2.03,-0.9,0.758 (inactive),-0.784,-0.964,0.607 (inactive),0.334,2.36 (inactive),-0.363 (inactive),0.184 (inactive),3.6 (inactive),2.83 (inactive),-0.441 (inactive),-0.16 (inactive),-0.48,-0.12
Cc1ccccc1C(O)C1C=CC2C(=O)N(C)C(=O)C2N1N(c1ccccc1)c1ccccc1 (stereo not given),-0.665,-1.41,0.655,-0.967,0.0748,0.02,-0.41 (inactive),-0.217,-0.41,-0.191 (inactive),-0.417,0.0882 (inactive),-0.166 (inactive),0.0842 (inactive),0.53 (inactive),0.591 (inactive),-0.209 (inactive),-0.334 (inactive),-0.0373,0.396
COCCOC(=O)N1C(=O)[C@@]2(c3cc(C#CC4=CCCCC4)ccc31)[C@H](C(N)=O)[C@H]1C(=O)O[C@H](c3ccccc3)[C@H](c3ccccc3)N1[C@@H]2c1ccccc1OCCO,-2.23,0.619,-3.63,-3.29,-3.99,-2.49,2.7 (inactive),-0.819,-1.6,-2.57 (inactive),-2.76,0.132 (inactive),-4.34 (inactive),-0.295 (inactive),2.21 (inactive),1.23 (inactive),-1.4 (inactive),-1.23 (inactive),-5.78,0.0899
[N-]=[N+]=NCc1ccccc1[C@H]1OC(c2ccc(OCCCO)cc2)=N[C@@]1(CCS(=O)(=O)c1ccccc1)C(=O)N1CCCCC1,0.481,1.03,-0.0898,-0.133,-0.946,-0.0617,1.04 (inactive),-1.11,-1.11,-0.743 (inactive),-0.0145,0.285 (inactive),-1.55 (inactive),0.716 (inactive),0.659 (inactive),1.77 (inactive),-0.132 (inactive),-0.846 (inactive),-0.661,0.0593
